“And” between values parts separate entries of the source, which are not always exact repeats. Identical values can stand only once. Records with an inconclusive call do not appear. A structure can be active in one record and inactive in another. The source made the active and inactive calls. The calls were made as follows: active = hit-call score of the fitted dose curve at least 0.9, where 1 is the maximum; inconclusive = response in the unintended direction; inactive = score below 0.9.
Key:
[1] = target: human AKT serine/threonine Kinase 1 (AKT1), AKT1 (gene 207) (UniProt P31749); test: NVS_ENZ_hAKT1: NovaScreen (NVS) Enzymatic Assay for human AKT serine/threonine Kinase 1 (AKT1) (AID 2283138)
Procedure, shortened: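 Recombinant human AKT1 with a specific substrate, product separated by electrophoretic mobility shift, read after 1 h. Compounds at 25 uM in duplicate, then concentration-response up to 50 uM for hits; inhibition relative to DMSO.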

[2] = target: human Caspase 5 (CASP5), CASP5 (gene 838) (UniProt P51878); test: NVS_ENZ_hCASP5: NovaScreen (NVS) Enzymatic Assay for human Caspase 5 (CASP5) (AID 2283137)
Procedure, shortened: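 Recombinant human caspase 5 expressed in E. coli, fluorogenic substrate, fluorescence read 2 h after dosing. Single-point 25 uM duplicate screen, then concentration-response to maximum 50 uM for actives; DMSO baseline.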

[3] = target: human Beta-secretase (BACE), BACE1 (gene 23621) (UniProt P56817); test: NVS_ENZ_hBACE: NovaScreen (NVS) Enzymatic Assay for human Beta-secretase (BACE) (AID 2283140);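 also: hits are inhibitors that reduce fluorescent substrate signal versus DMSO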
Procedure, shortened: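 Cell-free assay of recombinant Sf9-expressed human BACE with fluorescent substrate, read by fluorescence intensity after 1 h. Primary screen in duplicate at 25 uM; actives then run in concentration series; loss of signal relative to DMSO.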

CDK2 (gene 1017) = CDK2 (gene 1017) (UniProt P24941); test: NVS_ENZ_hCDK2: NovaScreen (NVS) Enzymatic Assay for human Cyclin-Cependent Kinase 2 (CDK2) (AID 2283144)
Procedure, shortened: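 Cell-free recombinant human CDK2 with fluorescent substrate, product separated by electrophoretic mobility shift; 1 hr read. Primary screen at 25 uM in duplicate, actives retested in concentration-response up to 50 uM; loss of signal versus DMSO.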

[4] = target: human Dual Specificity Protein Phosphatase 3 (DUSP3), DUSP3 (gene 1845) (UniProt P51452); test: NVS_ENZ_hDUSP3: NovaScreen (NVS) Enzymatic Assay for human Dual Specificity Protein Phosphatase 3 (DUSP3) (AID 2283152);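 also: phosphatase activity of recombinant human DUSP3 on a fluorogenic substrate without cells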
Procedure, shortened: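 Cell-free assay with recombinant human DUSP3 and fluorogenic substrate, read by fluorescence intensity. Primary screen ran duplicate at 25 uM; actives followed up in concentration series; loss of signal versus DMSO scored.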

[5] = target: human Elastase, ELANE (gene 1991) (UniProt P08246); test: NVS_ENZ_hElastase: NovaScreen (NVS) Enzymatic Assay for human Elastase (AID 2283153)
Procedure, shortened: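 Cell-free elastase from human neutrophils, 1.5 h after dosing, activity read by absorbance. Primary screen in duplicate at 25 uM; hits (e.g., 30% inhibition) rerun in singleton concentration-response up to 50 uM, fitted versus DMSO.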

[6] = target: human Ephrin type-A Receptor 1 (EphA1), EPHA1 (gene 2041) (UniProt P21709); test: NVS_ENZ_hEphA1: NovaScreen (NVS) Enzymatic Assay for human Ephrin type-A Receptor 1 (EphA1) (AID 2283158);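 also: activity is signal loss versus DMSO meaning EphA1 kinase inhibition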
Procedure, shortened: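 Chemicals first tested in duplicate at 25 uM against recombinant EphA1 with a fluorescent substrate; those passing threshold went to singleton dose-response topping at 50 uM. Activity read 1 h later as mobility-shift fluorescence, loss of signal relative to DMSO.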

[7] = target: human AKT serine/threonine Kinase 2 (AKT2), AKT2 (gene 208) (UniProt P31751); test: NVS_ENZ_hAKT2: NovaScreen (NVS) Enzymatic Assay for human AKT serine/threonine Kinase 2 (AKT2) (AID 2283141)
Procedure, shortened: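 Cell-free fluorescence/electrophoretic mobility shift readout of recombinant human AKT2 activity, 1 h after chemical dosing. Duplicate primary screen at 25 uM, then singleton concentration-response up to 50 uM; loss of signal versus DMSO baseline.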

[8] = target: human Caspase 4 (CASP4), CASP4 (gene 837) (UniProt P49662); test: NVS_ENZ_hCASP4: NovaScreen (NVS) Enzymatic Assay for human Caspase 4 (CASP4) (AID 2283143)
Procedure, shortened: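 The cell-free assay used E. coli-expressed enzyme with a fluorogenic substrate, read 2 h after dosing. Signal loss was scored versus DMSO. Screening was in duplicate at 25 uM, then singleton concentration-response up to 50 uM.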

[9] = target: human Caspase 8 (CASP8), CASP8 (gene 841) (UniProt Q14790); test: NVS_ENZ_hCASP8: NovaScreen (NVS) Enzymatic Assay for human Caspase 8 (CASP8) (AID 2283146)
Procedure, shortened: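 E. coli-expressed enzyme was used in a cell-free fluorogenic substrate assay read 1 h after dosing. Loss of signal was scored relative to DMSO, and the primary screen was run in duplicate at 25 uM.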

[10] = target: human Casein Kinase 2- alpha 2 beta 2 (CK2a2b2), CSNK2A1 (gene 1457) (UniProt P68400); test: NVS_ENZ_hCK2a2b2: NovaScreen (NVS) Enzymatic Assay for human Casein Kinase 2- alpha 2 beta 2 (CK2a2b2) (AID 2283147)
Procedure, shortened: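 Cell-free recombinant CK2 α2β2 holoenzyme with a fluorescent peptide substrate; product separated by electrophoretic mobility shift and read 1 h after dosing. Single-point screen at 25 uM in duplicate; actives were followed with concentration-response up to 50 uM versus DMSO.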

[11] = target: human Casein Kinase 1-delta (CK1D), CSNK1D (gene 1453) (UniProt P48730); test: NVS_ENZ_hCK1D: NovaScreen (NVS) Enzymatic Assay for human Casein Kinase 1-delta (CK1D) (AID 2283148)
Procedure, shortened: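 Recombinant human CK1-delta, cell-free; fluorescent substrate with electrophoretic mobility-shift separation of product, read 1 h after dosing. Single 25 uM duplicate screen, then concentration-response up to 50 uM; loss of signal vs DMSO.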

[12] = target: human Colony Stimulating Factor 1 Receptor (CSF1R), CSF1R (gene 1436) (UniProt P07333); test: NVS_ENZ_hCSF1R: NovaScreen (NVS) Enzymatic Assay for human Colony Stimulating Factor 1 Receptor (CSF1R) (AID 2283150)
Procedure, shortened: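 Cell-free recombinant human CSF1R kinase with fluorescent substrate, product separated by electrophoretic mobility shift; read 1 h after dosing. Primary screen at 25 uM in duplicate, actives then in concentration-response up to 50 uM, relative to DMSO.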

[13] = target: human FYN Proto-Oncogene, Src family Tyrosine Kinase (Fyn), FYN (gene 2534) (UniProt P06241); test: NVS_ENZ_hFyn: NovaScreen (NVS) Enzymatic Assay for human FYN Proto-Oncogene, Src family Tyrosine Kinase (Fyn) (AID 2283161)
Procedure, shortened: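 Recombinant enzyme with fluorescent substrate, product separated by electrophoretic mobility shift; read 1 h after dosing. Duplicate 25 uM single-point screen, actives retested in concentration series; loss of signal vs DMSO.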

[14] = target: rat CYP3A2, Cyp3a2 (gene 266682) (UniProt P05183); test: NVS_ADME_rCYP3A2: NovaScreen (NVS) CYP450-related Enzyme Activity (ADME) Assay for rat CYP3A2 (AID 2283128)
Procedure, shortened: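 Cell-free rat CYP3A2 enzyme assay with fluorescent substrate, read 0.5 h after dosing. Primary duplicate screen at 10 uM; actives run in concentration-response up to 20 uM, relative to acetonitrile baseline.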

[15] = target: human Acid Phosphatase 1 (ACP1), ACP1 (gene 52) (UniProt P24666); test: NVS_ENZ_hACP1: NovaScreen (NVS) Enzymatic Assay for human Acid Phosphatase 1 (ACP1) (AID 2283136)
Procedure, shortened: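 Recombinant enzyme expressed in Sf9 cells, tested cell-free; activity read by fluorescence with electrophoretic mobility shift separation of substrate and product, 1.5 h after dosing. Primary screen in duplicate at 25 uM, actives then run in concentration series; loss of signal versus DMSO.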

Caspase-3 (Homo sapiens) = Caspase-3 (Homo sapiens) (UniProt P42574); test: NVS_ENZ_hCASP3: NovaScreen (NVS) Enzymatic Assay for human Caspase 3 (CASP3) (AID 2283139)
Procedure, shortened: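 Recombinant human caspase-3 from E. coli with a fluorogenic substrate, read by fluorescence 1 h after dosing. Primary screen in duplicate at 25 uM. Actives (for example ≥30% inhibition) rerun as concentration-response up to 50 uM.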

[16] = target: Histone deacetylase 3 (Homo sapiens) (UniProt O15379); test: NVS_ENZ_hHDAC3: NovaScreen (NVS) Enzymatic Assay for human Histone Deacetylase 3 (HDAC3) (AID 2283163)
Procedure, shortened: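 Recombinant human HDAC3 with fluorescent substrate, 1 h after dosing; product separated from substrate by electrophoretic mobility shift and read by fluorescence. Primary screen at 25 uM in duplicate; actives (e.g. ≥30% inhibition) retested in concentration-response up to 50 uM.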

[17] = target: human Ephrin type-B Receptor 1 (EphB1), EPHB1 (gene 2047) (UniProt P54762); test: NVS_ENZ_hEphB1: NovaScreen (NVS) Enzymatic Assay for human Ephrin type-B Receptor 1 (EphB1) (AID 2283154)
Procedure, shortened: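 Cell-free kinase assay with recombinant enzyme, fluorescent substrate and electrophoretic mobility-shift separation of substrate and product; read 1 h after dosing. Single-concentration duplicate screen at 25 uM; loss of signal versus DMSO baseline.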

[18] = target: human Esterase Plasma (ES), BCHE (gene 590) (UniProt P06276); test: NVS_ENZ_hES: NovaScreen (NVS) Enzymatic Assay for human Esterase Plasma (ES) (AID 2283157)
Procedure, shortened: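 Chemicals were added to plasma-extracted human enzyme in a cell-free format, and activity was read colorimetrically after 0.25 hour. Activity loss was referenced to DMSO; concentration-response top dose was 50 uM.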

Measured: AC50

Sequence of human Dual Specificity Protein Phosphatase 3 (DUSP3), DUSP3 (gene 1845) (P51452 whole entry, looked up): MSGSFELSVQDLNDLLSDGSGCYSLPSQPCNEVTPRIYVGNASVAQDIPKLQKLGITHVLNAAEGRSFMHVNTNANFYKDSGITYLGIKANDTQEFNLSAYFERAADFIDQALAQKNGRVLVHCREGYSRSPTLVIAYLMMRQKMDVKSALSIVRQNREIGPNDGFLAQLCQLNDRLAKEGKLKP
Sequence of human AKT serine/threonine Kinase 1 (AKT1), AKT1 (gene 207) (P31749 whole entry, looked up): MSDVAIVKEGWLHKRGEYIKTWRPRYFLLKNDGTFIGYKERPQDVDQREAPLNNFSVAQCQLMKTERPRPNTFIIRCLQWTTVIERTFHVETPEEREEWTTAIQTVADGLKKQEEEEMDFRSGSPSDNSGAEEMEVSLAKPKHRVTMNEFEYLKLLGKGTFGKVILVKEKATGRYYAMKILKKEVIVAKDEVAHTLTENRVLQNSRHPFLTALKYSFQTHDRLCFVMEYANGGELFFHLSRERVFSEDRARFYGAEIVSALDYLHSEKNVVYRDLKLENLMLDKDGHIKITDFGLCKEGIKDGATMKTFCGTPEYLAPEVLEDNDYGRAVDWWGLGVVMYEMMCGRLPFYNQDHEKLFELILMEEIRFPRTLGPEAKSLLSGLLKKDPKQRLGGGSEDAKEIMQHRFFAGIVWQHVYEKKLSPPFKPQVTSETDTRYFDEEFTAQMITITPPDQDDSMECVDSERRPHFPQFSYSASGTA
Sequence of rat CYP3A2, Cyp3a2 (gene 266682) (P05183 whole entry, looked up): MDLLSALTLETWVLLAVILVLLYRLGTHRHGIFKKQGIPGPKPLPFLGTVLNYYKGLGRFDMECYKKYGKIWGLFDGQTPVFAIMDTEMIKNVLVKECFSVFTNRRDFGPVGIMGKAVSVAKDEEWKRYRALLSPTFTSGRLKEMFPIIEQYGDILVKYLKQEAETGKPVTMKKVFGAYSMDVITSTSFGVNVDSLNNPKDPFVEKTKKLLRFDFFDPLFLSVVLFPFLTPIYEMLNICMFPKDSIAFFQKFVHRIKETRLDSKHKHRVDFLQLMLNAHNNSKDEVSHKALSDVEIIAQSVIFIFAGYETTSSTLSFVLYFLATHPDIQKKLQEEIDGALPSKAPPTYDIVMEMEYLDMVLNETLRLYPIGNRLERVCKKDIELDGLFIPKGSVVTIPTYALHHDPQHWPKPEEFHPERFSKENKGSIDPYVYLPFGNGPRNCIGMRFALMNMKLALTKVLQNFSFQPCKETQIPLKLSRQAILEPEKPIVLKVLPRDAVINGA
Sequence of Histone deacetylase 3 (Homo sapiens) (O15379 whole entry, looked up): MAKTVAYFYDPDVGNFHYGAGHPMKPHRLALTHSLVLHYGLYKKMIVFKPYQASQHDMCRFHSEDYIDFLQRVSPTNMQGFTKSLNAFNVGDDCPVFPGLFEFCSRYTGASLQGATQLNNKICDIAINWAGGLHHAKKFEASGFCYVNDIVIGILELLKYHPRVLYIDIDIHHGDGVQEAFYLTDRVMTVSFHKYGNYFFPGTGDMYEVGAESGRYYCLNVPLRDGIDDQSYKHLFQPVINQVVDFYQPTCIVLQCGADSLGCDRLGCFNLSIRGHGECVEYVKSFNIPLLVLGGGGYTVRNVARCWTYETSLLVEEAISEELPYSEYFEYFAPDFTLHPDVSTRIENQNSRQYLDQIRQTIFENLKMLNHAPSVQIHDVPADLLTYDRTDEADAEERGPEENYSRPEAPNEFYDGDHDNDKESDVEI
Sequence of human Casein Kinase 2- alpha 2 beta 2 (CK2a2b2), CSNK2A1 (gene 1457) (P68400 whole entry, looked up): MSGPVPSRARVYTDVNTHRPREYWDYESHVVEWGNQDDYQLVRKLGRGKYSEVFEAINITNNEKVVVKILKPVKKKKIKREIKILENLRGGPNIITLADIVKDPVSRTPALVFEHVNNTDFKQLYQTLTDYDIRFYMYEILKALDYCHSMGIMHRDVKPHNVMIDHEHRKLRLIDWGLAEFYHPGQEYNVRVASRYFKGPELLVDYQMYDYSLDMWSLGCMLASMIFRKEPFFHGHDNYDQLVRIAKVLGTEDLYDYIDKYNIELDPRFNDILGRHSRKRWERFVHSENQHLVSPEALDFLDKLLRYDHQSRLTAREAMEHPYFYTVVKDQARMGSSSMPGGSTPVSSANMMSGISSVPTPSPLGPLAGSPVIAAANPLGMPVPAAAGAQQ
Sequence of human Caspase 5 (CASP5), CASP5 (gene 838) (P51878 whole entry, looked up): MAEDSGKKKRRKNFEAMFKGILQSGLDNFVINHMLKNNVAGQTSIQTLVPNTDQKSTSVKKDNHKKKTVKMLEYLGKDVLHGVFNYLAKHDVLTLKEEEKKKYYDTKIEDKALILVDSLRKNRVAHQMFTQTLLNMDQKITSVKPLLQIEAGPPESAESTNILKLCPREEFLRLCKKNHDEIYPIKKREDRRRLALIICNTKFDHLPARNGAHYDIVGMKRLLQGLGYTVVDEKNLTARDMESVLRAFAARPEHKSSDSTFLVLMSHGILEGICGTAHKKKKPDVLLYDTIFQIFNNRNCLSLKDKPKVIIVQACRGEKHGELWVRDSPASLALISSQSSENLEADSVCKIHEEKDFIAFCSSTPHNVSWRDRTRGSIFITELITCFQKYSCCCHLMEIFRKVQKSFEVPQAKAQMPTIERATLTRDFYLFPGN
Sequence of human Acid Phosphatase 1 (ACP1), ACP1 (gene 52) (P24666 whole entry, looked up): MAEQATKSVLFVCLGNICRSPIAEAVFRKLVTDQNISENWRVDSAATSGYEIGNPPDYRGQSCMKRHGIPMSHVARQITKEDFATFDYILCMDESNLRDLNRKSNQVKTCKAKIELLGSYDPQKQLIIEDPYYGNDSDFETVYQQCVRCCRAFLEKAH
Sequence of human Casein Kinase 1-delta (CK1D), CSNK1D (gene 1453) (P48730 whole entry, looked up): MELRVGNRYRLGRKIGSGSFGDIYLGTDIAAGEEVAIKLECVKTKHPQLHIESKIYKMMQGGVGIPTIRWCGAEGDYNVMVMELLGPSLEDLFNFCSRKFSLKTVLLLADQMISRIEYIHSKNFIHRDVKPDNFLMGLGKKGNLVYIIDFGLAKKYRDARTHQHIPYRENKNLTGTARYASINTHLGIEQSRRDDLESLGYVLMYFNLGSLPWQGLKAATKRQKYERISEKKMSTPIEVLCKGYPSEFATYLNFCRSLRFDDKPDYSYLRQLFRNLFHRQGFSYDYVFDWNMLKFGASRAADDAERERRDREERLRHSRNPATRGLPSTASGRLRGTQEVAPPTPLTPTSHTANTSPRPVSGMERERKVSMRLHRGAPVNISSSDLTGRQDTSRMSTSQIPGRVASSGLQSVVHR
Sequence of human Caspase 4 (CASP4), CASP4 (gene 837) (P49662 whole entry, looked up): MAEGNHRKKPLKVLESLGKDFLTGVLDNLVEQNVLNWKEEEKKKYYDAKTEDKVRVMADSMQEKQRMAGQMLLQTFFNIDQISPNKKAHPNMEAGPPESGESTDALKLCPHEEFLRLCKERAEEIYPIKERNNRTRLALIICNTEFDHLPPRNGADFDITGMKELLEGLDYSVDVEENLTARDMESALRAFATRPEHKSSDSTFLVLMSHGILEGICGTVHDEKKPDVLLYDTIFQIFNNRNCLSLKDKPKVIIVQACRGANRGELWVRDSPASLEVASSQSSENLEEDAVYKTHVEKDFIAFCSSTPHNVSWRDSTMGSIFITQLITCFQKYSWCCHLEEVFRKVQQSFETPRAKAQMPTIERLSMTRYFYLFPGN
Sequence of human Ephrin type-A Receptor 1 (EphA1), EPHA1 (gene 2041) (P21709 whole entry, looked up): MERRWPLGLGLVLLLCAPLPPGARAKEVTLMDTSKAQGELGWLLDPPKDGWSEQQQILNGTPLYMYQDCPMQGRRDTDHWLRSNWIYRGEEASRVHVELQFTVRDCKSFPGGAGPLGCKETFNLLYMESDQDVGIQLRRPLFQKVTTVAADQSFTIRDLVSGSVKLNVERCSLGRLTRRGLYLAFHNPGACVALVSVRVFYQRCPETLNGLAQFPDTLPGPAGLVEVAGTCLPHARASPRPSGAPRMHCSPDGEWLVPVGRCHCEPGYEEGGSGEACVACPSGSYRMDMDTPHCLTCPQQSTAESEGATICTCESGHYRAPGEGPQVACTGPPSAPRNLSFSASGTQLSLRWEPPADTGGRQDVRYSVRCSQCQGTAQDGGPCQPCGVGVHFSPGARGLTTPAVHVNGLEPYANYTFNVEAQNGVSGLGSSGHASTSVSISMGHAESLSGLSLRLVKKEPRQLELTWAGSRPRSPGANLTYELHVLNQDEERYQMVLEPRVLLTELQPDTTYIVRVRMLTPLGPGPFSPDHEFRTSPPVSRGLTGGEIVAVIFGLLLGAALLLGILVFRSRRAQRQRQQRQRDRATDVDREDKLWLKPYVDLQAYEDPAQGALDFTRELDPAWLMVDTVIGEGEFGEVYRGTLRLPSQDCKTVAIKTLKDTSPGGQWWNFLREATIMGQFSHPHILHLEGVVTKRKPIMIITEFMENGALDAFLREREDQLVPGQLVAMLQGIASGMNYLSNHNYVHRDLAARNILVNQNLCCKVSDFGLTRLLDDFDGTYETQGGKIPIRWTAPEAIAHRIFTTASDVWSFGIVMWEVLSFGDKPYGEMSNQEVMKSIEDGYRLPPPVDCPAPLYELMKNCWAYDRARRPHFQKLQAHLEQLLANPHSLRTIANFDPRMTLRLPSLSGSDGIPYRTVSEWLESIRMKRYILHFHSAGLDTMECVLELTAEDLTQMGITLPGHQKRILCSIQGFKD
Sequence of human AKT serine/threonine Kinase 2 (AKT2), AKT2 (gene 208) (P31751 whole entry, looked up): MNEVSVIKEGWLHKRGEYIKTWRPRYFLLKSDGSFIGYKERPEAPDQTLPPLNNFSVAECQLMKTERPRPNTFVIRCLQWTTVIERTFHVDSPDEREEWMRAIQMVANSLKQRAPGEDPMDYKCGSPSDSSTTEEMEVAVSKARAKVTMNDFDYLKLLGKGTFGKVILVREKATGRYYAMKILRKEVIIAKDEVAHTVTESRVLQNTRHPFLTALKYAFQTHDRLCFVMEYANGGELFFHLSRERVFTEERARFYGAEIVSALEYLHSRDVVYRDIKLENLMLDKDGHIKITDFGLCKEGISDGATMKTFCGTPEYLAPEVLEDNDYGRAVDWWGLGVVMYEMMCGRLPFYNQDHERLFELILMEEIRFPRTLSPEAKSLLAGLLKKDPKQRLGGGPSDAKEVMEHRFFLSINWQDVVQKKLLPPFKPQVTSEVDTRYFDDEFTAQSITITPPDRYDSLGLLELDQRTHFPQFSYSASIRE

CN(C)C(=O)Nc1ccc(Cl)c(Cl)c1
inactive: [1]

N[C@@H](Cc1cc(I)c(Oc2ccc(O)c(I)c2)c(I)c1)C(=O)O
active: [2] 8.73 µM | [3] 25.9 µM | [4] 6.35 µM
inactive: CDK2 (gene 1017) | [5] | [6]

COc1nc(C)nc(NC(=O)NS(=O)(=O)c2ccccc2OCCCl)n1
inactive: [1]

CCC(O)=C1C(=O)CC(C(=O)O)CC1=O (centres undefined)
inactive: [2] | [7] | [8]

S=C([S-])NCCNC(=S)[S-].[Mn+2]
active: [2] 15.1 µM | [1] 1.05 µM | [3] 17.6 µM | [7] 606 nM | CDK2 (gene 1017) 11.4 µM | [10] 3.93 µM | [11] 25 µM | [12] 5.51 µM
inactive: [8] | [9] | [4] | [5] | [13]

CCCCC(CC)CN1C(=O)C2C3C=CC(C3)C2C1=O (centres undefined)
active: [14] 6.87 µM
inactive: [7]

S=C(S)NCCNC(=S)S.[Mn+2].[S-]C([S-])=NCCN=C([S-])[S-].[Zn+2]
active: [15] 4.22 µM and 4.27 µM | [1] 683 nM and 1.49 µM | [3] 9.11 µM | [7] 1.64 µM and 1.94 µM | [8] 0.179 µM | CDK2 (gene 1017) 0.879 µM | [10] 5.4 µM | [11] 18.2 µM and 33.6 µM | [12] 963 nM and 315 nM and 12.9 µM | [6] 43.5 µM | [16] 10 µM and 445 nM
inactive: Caspase-3 (Homo sapiens) | [8] | [9] | [6]

CCCCOC(=O)[C@@H](C)Oc1ccc(Oc2ccc(C(F)(F)F)cn2)cc1
inactive: [1] | [3] | [4]

Oc1ccc(C(c2ccc(O)cc2)C(Cl)(Cl)Cl)cc1
inactive: [17]
active: [14] 2.7 µM | [2] 10.1 µM | [3] 4.96 µM

CC(C)(c1ccc(O)cc1)c1ccc(O)cc1
inactive: [9] | [18]
active: [14] 8.05 µM | [11] 25.4 µM

C=CCOC(Cn1ccnc1)c1ccc(Cl)cc1Cl (centres undefined)
active: [14] 0.874 µM

N#CSCSc1nc2ccccc2s1
inactive: [17] | [6]
active: [14] 7.06 µM | [10] 14.4 µM | [16] 20 µM

O=C(O)C1(C(=O)Nc2ccc(Cl)cc2Cl)CC1
inactive: [12]
active: [15] 39.2 µM | [2] 3.02 µM | CDK2 (gene 1017) 7.29 µM | [9] 7.55 µM | [10] 12.7 µM

Reference: PubChem BioAssay (EPA / NIEHS)
